Compounds with a hit are over-represented: about 6.7% of the library has one in this group of screens.
Pf Dd2 growth: P. falciparum Dd2 growth inhibitors, primary screen, SYBR Green fluorescence, single dose replicates; 2.3% of 94,000 active; activity change, % at 10 µM; 72 h; active compounds read low; in the data active = activity change below about -80%; inconclusive = no clear call, values can overlap the other calls
C diff HTS: C. difficile growth inhibitors, primary screen, HTS; 0.25% of 86,000 active; Clostridium difficile clinical isolate growth, OD600, 24 h; active compounds read low; growth activity, negative = inhibition, % at 16 µg/mL (by protocol);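 active = mean growth activity at or below -80% and every replicate also at or below -80%; inconclusive = mean at or below -80% but some replicate above -80%; inactive = mean growth activity above -80%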
T cruzi growth-1: T. cruzi intracellular proliferation inhibitors, primary screen, cell-based, beta-gal Tulahuen parasites, NIH3T3 host, luminescence. T. cruzi beta-gal in NIH3T3, GalScreen luminescence, 90 h. 5.9% of 77,000 active. inhibition, % at 8.34 µM;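 active = mean inhibition above about 93%, with at least 55% of replicates each passing it, limit read from the data, passing the limit was not always enough; inconclusive = only one of those two conditions holds; inactive = neither condition holds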
T cruzi growth-2: T. cruzi intracellular proliferation inhibitors, confirmation, cell-based, NIH3T3 host, beta-gal parasite, luminescence, cherry-pick; T. cruzi beta-gal in NIH3T3, GalScreen luminescence, 90 h; AID 651739, 2012; shares compounds with T cruzi growth-1; inhibition, % at 8.35 µM; 72% of 5,600 active;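 active = mean replicate inhibition above about 95% and at least 55% of replicates individually reaching it, limit read from the data; inconclusive = only one of the two criteria is met; inactive = neither criterion is met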
T cruzi growth-3: inhibitors of intracellular T. cruzi replication, confirmation, NIH3T3 host cells, beta-gal parasites, cherry-pick, set 2; 21% of 5,600 active; inhibition, % at 2.09 µM; shares compounds with T cruzi growth-1; T. cruzi beta-gal in NIH3T3, GalScreen luminescence, 90 h;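 active = mean inhibition above about 95%, with at least 55% of replicates also reaching it, limit read from the data; inconclusive = meets just one of the two conditions; inactive = meets neither condition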
3T3 cytotox: cytotoxicity in mouse NIH/3T3 fibroblasts, confirmation, cytotoxicity control for T. cruzi proliferation inhibitor project, cell-based, cherry-pick, single point; shares compounds with T cruzi growth-1; NIH/3T3 viability, CellTiter-Glo ATP luminescence, 90 h; cytotoxicity (signal decrease), % at 8.35 µM; 14% of 5,600 active; AID 651742, 2012;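 active = mean signal decrease across replicates above about 35% based on untreated-well scatter, with enough replicates individually passing, limit read from the data; inconclusive = no rule stated though some were filed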
3T3 cytotox 2: NIH/3T3 fibroblast cytotoxicity, confirmation, cytotoxicity control, cell-based, cherry-pick, single point, set 2; shares compounds with T cruzi growth-1; NIH/3T3 viability, CellTiter-Glo ATP luminescence, 90 h; inhibition, % at 24.9 µM; 56% of 5,600 active; AID 651744, 2012;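 active = mean loss of cell viability signal at or above a set limit, and enough replicates individually reaching it; inconclusive = meets only the mean limit or only the replicate share; inactive = meets neither condition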
A number is an active result; - = inactive; ? = inconclusive; . = no result shown; ! = not confirmed by another sample.

SMILES | Pf Dd2 growth | C diff HTS | T cruzi growth-1 | T cruzi growth-2 | T cruzi growth-3 | 3T3 cytotox | 3T3 cytotox 2
C[C@H]1CCCCO[C@@H](CN(C)C(=O)Nc2ccc(C(F)(F)F)cc2)[C@@H](C)CN([C@@H](C)CO)C(=O)c2cc(NC(=O)c3ccncc3)ccc2O1 | -83 | - | 108 | 109 | - | - | ?
Cc1ccccc1S(=O)(=O)NCC[C@@H]1CC[C@@H](NC(=O)C2CCCC2)[C@H](CO)O1 | - | - | . | . | . | . | .
CO[C@H]1CN(C)C(=O)c2cc(NC(C)=O)ccc2OC[C@H](C)N(Cc2cncnc2)C[C@@H]1C | - | . | - | . | . | . | .
C[C@H](CO)N1C[C@H](C)[C@H](CN(C)S(=O)(=O)c2cn(C)cn2)Oc2ncc(/C=C/c3ccccc3)cc2C1=O | - | - | - | . | . | . | .
C[C@@H]1CN([C@@H](C)CO)C(=O)c2cc(NS(=O)(=O)c3ccccc3)ccc2O[C@@H](C)CCCCO[C@H]1CN(C)S(=O)(=O)c1ccccc1 | - | . | - | . | . | . | .
Cc1ccccc1-c1ccc([C@H]2[C@@H](CO)N3CCCCN(C(=O)Nc4ccc(F)cc4)C[C@H]23)cc1 | - | - | 100.8 | 97.9 | ? | 93.7 | 103.1
COc1ccc(CN(C)C[C@@H]2Oc3c(NC(=O)Nc4c(C)noc4C)cccc3C(=O)N([C@H](C)CO)C[C@@H]2C)cc1 | - | - | - | . | . | . | .
CC(C)(C)[S@](=O)N1Cc2cc(C(=O)NCCc3ccncc3)nc(-c3cccc(-c4ccc(C#N)cc4)c3)c2[C@@H]1CCO | - | . | 97 | 112 | - | 46 | 39
COc1ccc(S(=O)(=O)Nc2ccc3c(c2)C(=O)N([C@@H](C)CO)C[C@H](C)[C@@H](CN(C)Cc2ccc(C(F)(F)F)cc2)OCCCC[C@H](C)O3)cc1 | - | - | - | . | . | . | .
CN(C)CC#Cc1ccc([C@@H]2[C@H]3CN(C(=O)C4CCCC4)CCCCN3[C@H]2CO)cc1 | - | - | - | . | . | . | .
COc1cccc(CN(C)C[C@@H]2OCc3ccccc3-c3ccccc3C(=O)N([C@@H](C)CO)C[C@@H]2C)c1 | - | - | - | . | . | . | .
Cc1noc(C)c1NC(=O)N(C)C[C@@H]1Oc2ccc(NC(=O)Cn3cnnn3)cc2C(=O)N([C@H](C)CO)C[C@@H]1C | - | . | - | . | . | . | .
O=C(C[C@H]1CC[C@@H]2[C@H](COC[C@H](O)CN2Cc2ccccc2F)O1)NCc1ccccc1F | - | - | - | . | . | . | .
Cc1ccc(S(=O)(=O)N(C)C[C@@H]2OCCCC[C@H](C)Oc3ccc(NS(=O)(=O)c4ccc(F)cc4)cc3C(=O)N([C@H](C)CO)C[C@@H]2C)cc1 | - | - | 108.0 | 97.4 | - | - | -
C[C@@H]1CN([C@@H](C)CO)C(=O)c2cc(NS(=O)(=O)c3cn(C)cn3)ccc2O[C@H]1CN(C)C(=O)Nc1ccccc1 | - | - | - | . | . | . | .
N#C[C@H]1[C@@H](c2ccc(C#CC3(O)CCCC3)cc2)[C@H](CO)N1C(=O)C1CC1 | - | - | 99.7 | 104.0 | - | - | 56.0
O=S(=O)(N[C@@H]1CC[C@@H](CCn2cc(-c3cccc(F)c3)nn2)O[C@H]1CO)c1ccc(F)cc1 | . | - | . | . | . | . | .
C[C@@H]1CN([C@@H](C)CO)S(=O)(=O)c2ccc(-c3cccc(C(=O)N(C)C)c3)cc2O[C@H]1CN(C)C | - | - | - | . | . | . | .
C[C@H]1CCCCO[C@@H](CN(C)S(=O)(=O)c2ccccc2)[C@@H](C)CN([C@@H](C)CO)C(=O)c2cc(NS(=O)(=O)c3ccc(F)cc3)ccc2O1 | -83.5 | - | 101.4 | 106.7 | - | - | -
O=C(C[C@@H]1CC[C@@H]2[C@H](COC[C@H](O)CN2Cc2ccccc2)O1)N1CCOCC1 | - | - | - | . | . | . | .
Cc1noc(C)c1NC(=O)N1C[C@H](O)COC[C@H]2O[C@@H](CC(=O)NCC3CC3)CC[C@@H]21 | . | - | - | . | . | . | .
CC(C)NC(=O)N[C@H]1C=C[C@@H](CC(=O)NCc2ccc(Oc3ccccc3)cc2)O[C@H]1CO | - | - | - | . | . | . | .
C[C@H]1CN([C@@H](C)CO)C(=O)Cc2cc(NS(=O)(=O)c3ccc(F)cc3)ccc2O[C@H]1CN(C)CC1CC1 | - | - | . | . | . | . | .
C[C@H](CO)N1C[C@H](C)[C@H](CN(C)Cc2ccc(C(F)(F)F)cc2)OCCCC[C@H](C)Oc2ccc(N(C)C)cc2C1=O | - | - | - | . | . | . | .
CCCNC(=O)C[C@@H]1C[C@H]2c3cc(NC(=O)COC)ccc3O[C@H]2[C@@H](CO)O1 | - | - | - | . | . | . | .
SMILES | Pf Dd2 growth | C diff HTS | T cruzi growth-1 | T cruzi growth-2 | T cruzi growth-3 | 3T3 cytotox | 3T3 cytotox 2
C[C@@H]1CN([C@H](C)CO)S(=O)(=O)c2ccc(C#CC3CC3)cc2O[C@@H]1CN(C)CC1CC1 | - | . | - | . | . | . | .
Cc1ccccc1-c1ccc([C@H]2[C@H]3CN(C(=O)c4cccnc4)CCCCN3[C@H]2CO)cc1 | - | - | - | . | . | . | .
C[C@@H]1CCCCO[C@@H](CN(C)Cc2ccc(C(F)(F)F)cc2)[C@H](C)CN([C@H](C)CO)C(=O)c2cc(NC(=O)Nc3cccc4ccccc34)ccc2O1 | - | - | ? | 105 | 115 | - | -
CCc1cnc(N2[C@H](CO)[C@@H](c3ccc(C4=CCCC4)cc3)[C@@H]2C#N)s1 | - | - | - | . | . | . | .
Cc1ccccc1S(=O)(=O)N1CCCCN2[C@@H](CO)[C@H](c3ccc(-c4cncnc4)cc3)[C@@H]2C1 | - | - | 117 | - | - | - | ?
C[C@@H]1CN([C@@H](C)CO)C(=O)c2cc(-c3cccc(F)c3)cnc2O[C@H]1CN(C)S(=O)(=O)c1cccc(F)c1 | - | . | - | . | . | . | .
CN1CCN(C(=O)C[C@@H]2CC[C@H]3[C@H](COc4ccc(NC(=O)C5CCC5)cc4C(=O)N3C)O2)CC1 | - | - | . | . | . | . | .
COc1ccc(-c2ccc([C@@H]3[C@@H](C#N)N(C(=O)C4CCOCC4)[C@H]3CO)cc2)cc1 | - | - | - | . | . | . | .
C[C@H]1CN([C@@H](C)CO)C(=O)c2c(c3ccccc3n2C)-c2ccccc2CO[C@H]1CN(C)S(=O)(=O)c1cccs1 | - | - | - | . | . | . | .
C[C@@H]1CCCCO[C@@H](CN(C)Cc2ccc(C(F)(F)F)cc2)[C@@H](C)CN([C@H](C)CO)C(=O)c2cc(NC(=O)CCCCCC(=O)Nc3ccccc3N)ccc2O1 | - | - | . | . | . | . | .
COc1ccc(CN(C)C[C@H]2OCCCC[C@@H](C)Oc3ccc(NS(=O)(=O)c4ccc(Cl)cc4)cc3C(=O)N([C@H](C)CO)C[C@@H]2C)cc1 | - | - | - | . | . | . | .
C[C@@H]1CN([C@@H](C)CO)C(=O)c2cc(NC(=O)Cc3cn(C)c4ccccc34)ccc2O[C@@H]1CN(C)Cc1ccncc1 | - | - | - | . | . | . | .
N#C[C@H]1[C@H](c2ccc(C3=CCCCC3)cc2)[C@@H](CO)N1C(=O)c1ccccn1 | - | - | - | . | . | . | .

From PubChem
